The structures appear in SMILES notation. The panel holds about 83,000 compounds, 20% with a hit somewhere; the sample as a whole holds those more often.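 Interpretation: 100, growth as untreated; towards 0, rising growth inhibition; 0, no net growth; 0 to -100, cell death. Compounds scoring below 10 were considered active.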 Unmarked numbers belong to inactive results. Activity calls are given as the source filed them.

The assay concerns CAKI-1 renal. As to the kind of experiment: NCI-60 one-dose screen, 48 h (100 = growth as untreated, 0 = no growth, -100 = all killed). The conditions noted are these: 10 µM unless noted. How it is done:
Growth inhibition of the CAKI-1 human tumor cell line is measured as a screen for anti-cancer activity. Cells are grown in 96 well plates and exposed to the test compound for 48 hours. Compounds are tested at a single concentration, which is 10^-5 M for most compounds. The reported endpoint is percent growth (GI% or GIPRCNT), where numbers from 0 - 100% represent growth inhibition, and numbers from -100% - 0 represent cell death. For example, a value of 40 represents 60% growth inhibition. A value of 0 means no net growth occurred over the course of the experiment. A value of -40 indicates 40% of cells at the beginning of the experiment died by the end of the experiment. A value of -100 means all cells are dead at the end of the experiment.
NCI-60 Human Tumor Cell Lines Screen was performed using the standard one-dose NCI protocol, which is described in more detail at https://dtp.cancer.gov/discovery_development/nci-60/default.htm.
Compounds with GIPRCNT values below 10 were considered active. Activity score was based on GIPRCNT using the following formula: […]
Score is 0 for GIPRCNT values of 100 or above, 50 for GIPRCNT values of 0, and 100 for GIPRCNT values of -100.
As to `CSc1ccccc1NP1(=O)OCC(C)([N+](=O)[O-])CO1` (stereo not given), the growth was 99.3%.
With `Cc1cc(NC(=O)NCCOc2ccc(N3C(N)=NC(N)=NC3(C)C)cc2Cl)ccc1S(=O)(=O)F`, the growth was 95.1%.
As to `O=C(O)CC(Br)C(=O)CBr` (stereo not given), the growth was 95.8%.
The value for `CN=C(NN)NN` was 88.9%; that for `CC1(C)N=C(N)N=C(N)N1c1ccc(CCCCc2ccc(Cl)cc2S(=O)(=O)F)c(Cl)c1` was 20.6%; that for `O=C1NC(=O)C(=Cc2cn(Cc3ccccc3)c3ccccc23)C(=O)N1` was 62.4%.
With `O=[N+]([O-])c1cccc([As]=[As]c2cccc([N+](=O)[O-])c2)c1` (stereo not given), the growth is -95.9% (active).
Consider `Cn1cnnc1[S-].[Au+].c1ccc([PH+](c2ccccc2)c2ccccc2)cc1`, for which the growth was 23.6%.
For the compound `C/C(=N/OC(=O)N(C)C)c1cc(Cl)ccc1Cl`, the growth is 98.9%.
The value for `O=C1NC(=O)C(Cc2ccccc2)(Cc2ccccc2)C(=O)N1` was 114%.
Consider `Nc1nc(N)c(-c2ccc(Cl)c(Cl)c2)c(/C=C/c2ccc(S(=O)(=O)F)cc2)n1`, for which the growth is 84.4%.
The value for `CCOCC1(CCc2ccccc2)C(=O)NC(=S)NC1=O` was 99.9%; that for `COC1=CC(=O)OC(CCc2ccc3c(c2)OCO3)C1` (stereo not given) was 120%; that for `C[CH2][Sn]([CH2]C)([CH2]C)[NH]S(=O)(=O)c1ccc(C)cc1` was 88.6%.
Next, `O=C(O)C1[O][Sb][O]C1C(=O)O` (stereo not given): 118%.
`CC(=O)[O][Hg][c]1nc2c(c(=O)n(C)c(=O)n2C)n1C`: the growth was 83.5%.
As for `CCOc1cc(C=C(C#N)C#N)cc(Br)c1O`, the growth was 92.7%.
Next, `CC[CH2][Pb]([CH2]CC)([CH2]CC)[O]C(=O)C(F)(F)F`: -95.2% (active); `C[C@]12C[C@H](O)[C@H]3[C@@H](CCC4=CC(=O)CC[C@@]43C)[C@@H]1CC[C@@H]2O`: 88%.
Consider `COc1cccc2c1C(=O)c1c(O)c3c(c(O)c1C2=O)CC(O)(/C(C)=N/NC(=O)CCC(=O)N/N=C(\C)C1(O)Cc2c(O)c4c(c(O)c2C(OC2CC(N)C(O)C(C)O2)C1)C(=O)c1c(OC)cccc1C4=O)CC3OC1CC(N)C(O)C(C)O1` (stereo not given), for which the growth was -44.3% [5 µM] (active).
The value for `COc1cc(C2CC(=O)Nc3nc(N)[se]c32)c(OC)c2c1OCO2` (stereo not given) was 89.8%; that for `c1ccc(CCN2CCCCC2Cc2ccccc2)cc1` (stereo not given) was 101%.
The value for `CCC(CO)NC1CCCCC1` (stereo not given) was 61.5%.
Next, `CCN1CC2(CN(CC)C1=S)C(=O)NC(=O)NC2=O`: 85.4%; `O=S(=O)(c1ccc(Cl)cc1)C(Cl)(Cl)Cl`: -6.81% (active); `CC(=O)Nc1ccc(Cc2ccc(NC(C)=O)cc2)cc1`: 88.9%.
As for `O=[As]c1ccc(C(=O)c2ccc(Oc3ccccc3)cc2)cc1` (stereo not given), the growth was -53.7% (active).
In the case of `CC1=C(SCCC(=O)OCC(=O)NCCC[Te]c2ccccc2)C(=O)c2ccccc2C1=O`, the growth was 27.4%.
As to `Oc1c(Br)cc(Br)cc1Br.[Cu+2]`, the growth is 104%.
For the compound `Cc1cc([N+](=O)[O-])c(Cl)cc1NS(=O)(=O)c1ccccc1`, the growth was 63.7%.
Next, `CC(C)(C)N(Cc1ccccc1)N=O`: 92.9%; `C[C@@H]1CC[C@@H]2[C@@H]1[C@H](OC(=O)/C=C/C1CCCCC1)[C@]1(C3CCCCC3)C[C@@H](OC(=O)CO)[C@@]2(C)O1`: -21.9% (active).
The value for `CN(C)P1(N(C)C)=NP(N(C)C)(N(C)C)=NP(N(C)C)(N(C)C)=N1` was 79%; that for `CN1CC2CCC(C1)C2=O` was 91.7%; that for `CC1(C)N=C(N)N=C(N)N1c1cccc(C(=O)Nc2cccc(S(=O)(=O)F)c2)c1` was 98.8%.
Next, `N#CC1c2ccccc2C=CN1C(=O)c1ccc(N(CCCl)CCCl)cc1` (stereo not given): 69.1%; `NC(Cc1ccc2c(c1)OCO2)c1ccc2c(c1)OCO2` (stereo not given): 95.2%; `CNc1ccc(C(=O)CC(O)CCC(C)C2OC(=O)CC(O)CC(=O)CC(O)CC(O)CC(O)CC(O)CC3(O)CC(O)C(C(=O)OC)C(CC(O[C@@H]4O[C@H](C)[C@@H](O)[C@H](N)[C@@H]4O)/C=C/C=C/C=C/C=C/C=C/C=C/C=C/C2C)O3)cc1` (stereo not given in full): 2.61% (active).
Take `CO[C@@H]([CH2][Hg][S]C#N)[C@@H]([CH2][Hg][S]C#N)OC`: the growth is 107%.
The value for `C=CCC1(CC)C(=O)NC(=S)NC1=O` was 96.8%.

For the origin of these results see PubChem BioAssay (NCI).
